Results filed as inconclusive are left out. Activity calls are given as the source filed them. How the source made its calls, unless noted: active means hit-call score of the fitted dose curve at least 0.9, where 1 is the maximum; inconclusive means response in the unintended direction; inactive means score below 0.9.

For assay [1], the target named is Hepatocyte nuclear factor 3-beta (Homo sapiens) (UniProt Q9Y261). The assay can be described thus: ATG_FoxA2_CIS: Attagene CIS-FACTORIAL HepG2 Assay for human Forkhead box A2 (FOXA2) (AID 2282942; active means hit-call score of the fitted dose curve at least 0.9, where 1 is the maximum; inactive means score below 0.9). As to conditions: HepG2 cis-reporter transcription factor activity, 24 h; actives raise or lower the signal. A digest of the protocol:
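HepG2 transiently transfected with a multiplexed cis-promoter reporter library read endogenous FOXA2 activity. After 24 h compound exposure, reporter mRNA was quantified by RT-PCR, HpaI digestion and capillary electrophoresis. Bidirectional fit against DMSO.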

Assay [2] is described as follows: ATG_GRE_CIS: Attagene CIS-FACTORIAL HepG2 Assay for human Glucocorticoid Response Elements (GRE) (AID 2282947; active means hit-call score of the fitted dose curve at least 0.9, where 1 is the maximum; inactive means score below 0.9). The note with it: HepG2 GRE cis-reporter, Attagene multiplex mRNA; actives raise or lower the signal. A digest of the protocol: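 Transiently transfected HepG2 cells carrying GRE cis-reporter units (endogenous TF activity) dosed 24 h; reporter mRNA quantified by RT-PCR, 6-FAM labelling, HpaI digestion and capillary electrophoresis. Bidirectional fit versus DMSO baseline.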

The nature of assay [3]: ATG_RORE_CIS: Attagene CIS-FACTORIAL HepG2 Assay for human RAR-related Orphan Receptor Element (RORE) (AID 2282959; active means hit-call score of the fitted dose curve at least 0.9, where 1 is the maximum; inactive means score below 0.9). The note with it: HepG2 Attagene cis-factorial RORE reporter, mRNA; actives raise or lower the signal. A digest of the protocol:
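HepG2 cells carrying transiently transfected cis-regulated reporter units; RORE-driven reporter mRNA quantified 24 h post-dosing by RT-PCR, 6-FAM primer extension, HpaI digestion and capillary electrophoresis. Bidirectional fit versus DMSO.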

A short description of assay [4]: ATG_SREBP_CIS: Attagene CIS-FACTORIAL HepG2 Assay for human Sterol Regulatory Element Binding (SREBP) (AID 2282962; active means hit-call score of the fitted dose curve at least 0.9, where 1 is the maximum; inactive means score below 0.9). As to conditions: HepG2 Attagene cis-factorial SREBP reporter, mRNA; actives raise or lower the signal. In short, it runs like this:
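Twenty-four hours after chemical dosing of transfected HepG2 cultures, reporter RNA was converted to cDNA, amplified, end-labelled with 6-FAM and resolved by capillary electrophoresis. Responses were fitted relative to DMSO.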

Assay [5] in a line: ATG_M_32_TRANS: Attagene TRANS-FACTORIAL HepG2 Assay for M32 Transcription Factor (Internal Marker) (AID 2282984).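 On outcome: transcript level of a background control reporter unit measured by RT-PCR and capillary electrophoresis.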 As to conditions: HepG2 Attagene TRANS M32 internal marker reporter. In short, it runs like this:
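HepG2 cells transiently transfected with GAL4-UAS reporter units, dosed for 24 hours. Reporter mRNA quantified by RT-PCR, 6-FAM labelling, HpaI digestion and capillary electrophoresis; internal-marker signal fitted upward relative to DMSO.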

The target of assay [6] is human Peroxisome Proliferator-activated Receptor alpha (PPARa), PPARA (gene 5465) (UniProt Q07869). Briefly: ATG_PPARa_TRANS: Attagene TRANS-FACTORIAL HepG2 Assay for human Peroxisome Proliferator-activated Receptor alpha (PPARa) (AID 2283001).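 On AC50: potency for gain of reporter signal over DMSO so agonist or activator.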 In short, it runs like this:
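HepG2 cells transiently transfected with multiplexed GAL4-UAS reporters driven by exogenous chimeric NR-Gal4 proteins; reporter mRNA measured after 24 h dosing. Read-out by RT-PCR, 6-FAM labelling, HpaI digestion and capillary electrophoresis; gain of signal versus DMSO.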

Assay [7] concerns the target human Retinoid X Receptor beta (RXRb), RXRB (gene 6257) (UniProt P28702). Briefly: ATG_RXRb_TRANS: Attagene TRANS-FACTORIAL HepG2 Assay for human Retinoid X Receptor beta (RXRb) (AID 2283013). In short, it runs like this:
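Transfect HepG2 with GAL4-UAS multi-reporter constructs (chimeric NR-Gal4, TRANS format); dose compound 24 h; isolate RNA, RT-PCR, FAM primer extension, HpaI digest; quantify by capillary electrophoresis; positive direction vs DMSO.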

Assay [8] can be described thus: TOX21_p53_BLA_p2_viability: Viability Assessment in the Tox21 HCT-116 p53 Agonism Beta-lactamase Assay, Phase 2 (AID 2283591).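 Further: compound exposure lasted 16 h at 37 °C; actives lower the ATP signal meaning cytotoxicity.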 A digest of the protocol:
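HCT116 p53-bla cells, 4000/well, dosed after 5 h plating (217-fold dilution of DMSO stocks) and incubated 16 h at 37C. Viability taken as cellular ATP by CellTiter-Glo luminescence after 30 min RT; signal loss marks cytotoxicity.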

In assay [9] the target is Cellular tumor antigen p53 (Homo sapiens) (UniProt P04637). The assay can be described thus: TOX21_p53_BLA_p2_ratio: Tox21 HCT-116 p53 Agonism Beta-lactamase Assay, Ratio, Phase 2 (AID 2283592). In short, it runs like this: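 Human colon HCT116 cells with an inducible p53 beta-lactamase reporter are exposed to test chemicals for 16 h at 37C. Reporter induction is read as the 460/530 nm emission ratio after CCF4-AM loading, normalized to DMSO.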
Chain of Cellular tumor antigen p53 (Homo sapiens) (P04637 whole entry, looked up): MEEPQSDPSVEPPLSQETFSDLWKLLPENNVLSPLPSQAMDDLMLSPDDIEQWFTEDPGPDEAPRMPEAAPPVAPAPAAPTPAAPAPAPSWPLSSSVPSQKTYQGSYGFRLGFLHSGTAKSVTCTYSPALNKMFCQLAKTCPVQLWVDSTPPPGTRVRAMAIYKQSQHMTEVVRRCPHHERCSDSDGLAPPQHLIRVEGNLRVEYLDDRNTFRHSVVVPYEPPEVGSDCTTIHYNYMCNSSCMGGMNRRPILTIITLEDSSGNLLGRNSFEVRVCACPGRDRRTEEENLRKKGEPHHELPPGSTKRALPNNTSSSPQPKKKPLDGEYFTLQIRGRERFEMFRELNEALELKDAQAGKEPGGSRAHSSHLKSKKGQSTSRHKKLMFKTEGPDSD

Assay [10] can be described thus: TOX21_p53_BLA_p3_viability: Viability Assessment in the Tox21 HCT-116 p53 Agonism Beta-lactamase Assay, Phase 3 (AID 2283593).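 Further: cells exposed to compound for 16 h before reading.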 In short, it runs like this: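 HCT116 cells, 4000/well, dosed 5 h after plating by pin transfer (217-fold dilution from DMSO stock) and incubated 16 h at 37C, 5% CO2. Viability read as ATP luminescence with CellTiter-Glo after 30 min at room temperature.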

The target in assay [11] is Cellular tumor antigen p53 (Homo sapiens) (UniProt P04637). Briefly: TOX21_p53_BLA_p3_ratio: Tox21 HCT-116 p53 Agonism Beta-lactamase Assay, Ratio, Phase 3 (AID 2283596). In short, it runs like this: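 HCT116 p53-bla cells (4000/well) given compound in DMSO (217-fold dilution) after 5 h, incubated 16 h at 37C. CCF4-AM substrate 2 h at room temperature; 460/530 nm emission ratio, gain fitted against DMSO.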

For assay [12] the target is unchanged. Briefly: TOX21_p53_BLA_p5_ratio: Tox21 HCT-116 p53 Agonism Beta-lactamase Assay, Ratio, Phase 5 (AID 2283599). A digest of the protocol:
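HCT-116 p53-bla cells (4000/well) plated 5 h, dosed with compound (217-fold DMSO dilution) for 16 h at 37 C; CCF4-AM substrate 2 h at room temperature. Activity is the 460/530 nm emission ratio (405 nm excitation), fitted in gain-of-signal direction versus DMSO.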

Assay [13] is described as follows: TOX21_p53_BLA_p5_viability: Viability Assessment in the Tox21 HCT-116 p53 Agonism Beta-lactamase Assay, Phase 5 (AID 2283600). A digest of the protocol:
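Seeded cells (4000/well) settle 5 h before compound addition. Plates then incubate 16 h at 37C, receive FRET substrate for 2 h, and finally CellTiter-Glo, with luminescence measured after a 30 min room-temperature incubation.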

The target in assay [14] is Cellular tumor antigen p53 (Homo sapiens) (UniProt P04637). The assay can be described thus: TOX21_p53_BLA_p4_ratio: Tox21 HCT-116 p53 Agonism Beta-lactamase Assay, Ratio, Phase 4 (AID 2283601). A digest of the protocol:
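HCT-116 p53 beta-lactamase reporter cells (4000/well) preincubated 5 h, then compound (217-fold dilution of DMSO stock) for 16 h at 37C. CCF4-AM substrate added 2 h at room temperature; 460/530 nm emission ratio fitted upward versus DMSO.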

For assay [15], the target named is Retinoic acid receptor alpha (Homo sapiens) (UniProt P10276). The assay can be described thus: ATG_DR5_RAR_CIS: Attagene CIS-FACTORIAL HepG2 Assay for human Retinoic Acid Receptor Alpha (RARE), DR5 submotif (AID 2282934; active means hit-call score of the fitted dose curve at least 0.9, where 1 is the maximum; inactive means score below 0.9;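 on AC50: reporter responds to endogenous RAR alpha beta and gamma in HepG2 not RARA alone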). As to conditions: HepG2 Attagene cis-factorial RARE DR5 reporter, mRNA; actives raise or lower the signal. A digest of the protocol: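 Read-out: DR5-driven reporter transcript measured by RT-PCR, 6-FAM primer extension, HpaI digest and capillary electrophoresis. Human HepG2 liver cells carry transiently transfected cis-element reporter constructs; dosing lasts 24 h. Gain or loss of signal fitted against DMSO baseline.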
Chain of Retinoic acid receptor alpha (Homo sapiens) (P10276 whole entry, looked up): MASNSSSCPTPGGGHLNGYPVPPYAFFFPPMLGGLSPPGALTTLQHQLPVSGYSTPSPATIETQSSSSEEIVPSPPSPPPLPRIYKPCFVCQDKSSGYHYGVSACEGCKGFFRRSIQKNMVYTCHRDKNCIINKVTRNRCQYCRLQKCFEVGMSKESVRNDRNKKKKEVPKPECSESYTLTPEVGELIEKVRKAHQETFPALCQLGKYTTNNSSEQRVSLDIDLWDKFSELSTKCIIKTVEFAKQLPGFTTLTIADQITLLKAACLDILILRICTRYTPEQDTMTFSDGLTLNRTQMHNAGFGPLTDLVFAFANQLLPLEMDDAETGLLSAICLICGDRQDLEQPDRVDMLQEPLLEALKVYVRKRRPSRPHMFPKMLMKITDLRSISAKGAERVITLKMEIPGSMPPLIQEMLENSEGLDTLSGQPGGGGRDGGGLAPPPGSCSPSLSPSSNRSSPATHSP

The nature of assay [16]: ATG_PBREM_CIS: Attagene CIS-FACTORIAL HepG2 Assay for human Phenobarbital-responsive Enhancer Module (PBREM) (AID 2282955; active means hit-call score of the fitted dose curve at least 0.9, where 1 is the maximum; inactive means score below 0.9). As to conditions: HepG2 PBREM cis-reporter, Attagene multiplexed transcription; actives raise or lower the signal. A digest of the protocol:
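HepG2 cells transiently transfected with multiple cis-regulated reporter units measure endogenous transcription factor activity; 24 h compound exposure. Reporter mRNA quantified by RT-PCR, fluorescent labelling, HpaI digestion and capillary electrophoresis; bidirectional fit versus DMSO.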

Assay [17] addresses Hepatocyte nuclear factor 4-alpha (Homo sapiens) (UniProt P41235). The assay can be described thus: ATG_HNF4a_TRANS: Attagene TRANS-FACTORIAL HepG2 Assay for human Hepatocyte Nuclear Factor 4 alpha (HNF4a) (AID 2282982). The note with it: HepG2 HNF4a transactivation reporter, mRNA readout. In short, it runs like this: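 HepG2 cells transiently transfected with HNF4a-Gal4 chimera and GAL4-UAS reporter units, dosed for 24 h. Reporter mRNA measured by RT-PCR, fluorescent primer extension and capillary electrophoresis; gain-of-signal fitted relative to DMSO.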

The nature of assay [18]: ATG_NFI_CIS: Attagene CIS-FACTORIAL HepG2 Assay for human Nuclear Factor I (NFI) (AID 2282989; active means hit-call score of the fitted dose curve at least 0.9, where 1 is the maximum; inactive means score below 0.9). The note with it: HepG2 cis-regulatory reporter, NFI response element transcription; actives raise or lower the signal. In short, it runs like this:
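Reporter transcription driven by endogenous transcription factors in HepG2 cells; 24 h treatment. Quantitation by labelled RT-PCR fragments on capillary electrophoresis, gain- or loss-of-signal relative to DMSO.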

Assay [19] is described as follows: ATG_NF_kB_CIS: Attagene CIS-FACTORIAL HepG2 Assay for human Nuclear Factor Kappa B (NF-kB) (AID 2282991; active means hit-call score of the fitted dose curve at least 0.9, where 1 is the maximum; inactive means score below 0.9). As to conditions: HepG2 Attagene cis-factorial NF-kB reporter mRNA; actives raise or lower the signal. A digest of the protocol:
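HepG2 cells transfected with cis-promoter-driven reporter units, so endogenous transcription factor activity is measured. Reporter mRNA quantified 24 h after dosing by RT-PCR and capillary electrophoresis, with bidirectional fitting against DMSO.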

Assay [20] can be described thus: ATG_FoxO_CIS: Attagene CIS-FACTORIAL HepG2 Assay for human Forkhead box O (FoxO) (AID 2282943; active means hit-call score of the fitted dose curve at least 0.9, where 1 is the maximum; inactive means score below 0.9). As to conditions: HepG2 Attagene cis-reporter, FoxO element, mRNA; actives raise or lower the signal. A digest of the protocol:
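Read-out: fluorescence of 6-FAM-labelled reporter cDNA fragments resolved by capillary electrophoresis. Transiently transfected HepG2 cells were dosed for 24 h; activity fitted in both directions relative to DMSO controls.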

Chain of Hepatocyte nuclear factor 4-alpha (Homo sapiens) (P41235 whole entry, looked up, the tested form may be a part): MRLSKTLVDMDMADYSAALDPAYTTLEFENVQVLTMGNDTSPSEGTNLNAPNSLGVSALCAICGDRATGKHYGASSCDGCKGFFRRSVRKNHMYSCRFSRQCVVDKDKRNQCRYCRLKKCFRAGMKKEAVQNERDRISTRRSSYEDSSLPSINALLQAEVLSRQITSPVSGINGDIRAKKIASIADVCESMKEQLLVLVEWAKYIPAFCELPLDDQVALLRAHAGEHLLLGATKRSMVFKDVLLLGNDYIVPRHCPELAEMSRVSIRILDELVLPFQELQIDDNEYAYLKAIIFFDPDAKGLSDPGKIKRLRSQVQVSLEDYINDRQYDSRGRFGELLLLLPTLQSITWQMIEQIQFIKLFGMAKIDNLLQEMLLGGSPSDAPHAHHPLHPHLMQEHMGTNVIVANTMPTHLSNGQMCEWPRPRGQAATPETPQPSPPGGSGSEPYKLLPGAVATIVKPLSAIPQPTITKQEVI
Chain of human Peroxisome Proliferator-activated Receptor alpha (PPARa), PPARA (gene 5465) (Q07869 whole entry, looked up, the tested form may be a part): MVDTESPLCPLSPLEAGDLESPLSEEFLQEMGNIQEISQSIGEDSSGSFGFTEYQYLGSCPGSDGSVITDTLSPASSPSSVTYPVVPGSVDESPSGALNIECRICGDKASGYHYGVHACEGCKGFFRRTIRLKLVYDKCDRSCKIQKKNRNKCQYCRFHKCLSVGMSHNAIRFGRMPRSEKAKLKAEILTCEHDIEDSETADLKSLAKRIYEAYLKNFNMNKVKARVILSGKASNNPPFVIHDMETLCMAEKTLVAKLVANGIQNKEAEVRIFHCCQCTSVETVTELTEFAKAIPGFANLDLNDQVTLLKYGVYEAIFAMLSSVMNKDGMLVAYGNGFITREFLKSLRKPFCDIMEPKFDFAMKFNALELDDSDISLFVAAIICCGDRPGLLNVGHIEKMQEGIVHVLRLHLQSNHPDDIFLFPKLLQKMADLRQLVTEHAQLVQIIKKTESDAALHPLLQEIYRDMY
Chain of Hepatocyte nuclear factor 3-beta (Homo sapiens) (Q9Y261 whole entry, looked up): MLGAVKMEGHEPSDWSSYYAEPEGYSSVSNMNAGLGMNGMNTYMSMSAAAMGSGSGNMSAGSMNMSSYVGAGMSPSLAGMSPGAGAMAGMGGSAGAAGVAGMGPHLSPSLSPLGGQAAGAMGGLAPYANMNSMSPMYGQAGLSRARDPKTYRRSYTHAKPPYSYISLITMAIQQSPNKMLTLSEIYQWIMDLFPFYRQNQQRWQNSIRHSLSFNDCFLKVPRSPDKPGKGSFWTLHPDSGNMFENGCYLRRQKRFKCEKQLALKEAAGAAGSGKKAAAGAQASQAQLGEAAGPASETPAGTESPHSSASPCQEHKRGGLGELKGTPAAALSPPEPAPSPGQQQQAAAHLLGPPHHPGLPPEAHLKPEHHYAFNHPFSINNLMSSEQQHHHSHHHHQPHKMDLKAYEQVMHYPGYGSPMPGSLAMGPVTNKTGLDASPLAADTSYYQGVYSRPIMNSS
Chain of human Retinoid X Receptor beta (RXRb), RXRB (gene 6257) (P28702 whole entry, looked up, the tested form may be a part): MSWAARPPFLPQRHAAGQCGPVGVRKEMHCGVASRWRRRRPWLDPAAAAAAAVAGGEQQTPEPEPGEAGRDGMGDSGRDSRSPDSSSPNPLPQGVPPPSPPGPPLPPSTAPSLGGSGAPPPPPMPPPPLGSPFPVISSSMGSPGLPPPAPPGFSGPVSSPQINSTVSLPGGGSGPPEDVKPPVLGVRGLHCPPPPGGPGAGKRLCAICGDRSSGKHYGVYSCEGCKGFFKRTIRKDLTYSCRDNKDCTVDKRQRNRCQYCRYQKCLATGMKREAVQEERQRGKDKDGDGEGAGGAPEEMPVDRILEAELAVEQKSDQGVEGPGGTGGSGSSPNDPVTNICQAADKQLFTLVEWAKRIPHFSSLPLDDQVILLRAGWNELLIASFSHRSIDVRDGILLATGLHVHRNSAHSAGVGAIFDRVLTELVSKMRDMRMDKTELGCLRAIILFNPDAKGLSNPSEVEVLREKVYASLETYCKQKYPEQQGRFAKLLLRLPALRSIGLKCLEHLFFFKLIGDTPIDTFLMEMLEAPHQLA

Consider `CC(C)n1c(/C=C/[C@@H](O)C[C@@H](O)CC(=O)O)c(-c2ccc(F)cc2)c2ccccc21`, for which the outcome in assay [1], in assay [2], in [5], in [6], in assay [7] and in [8] was inactive. Also, the outcome in [9], in assay [10], in assay [11], in assay [12], in assay [13] and in assay [14] was inactive. Besides, the concentration at half-maximal activity (AC50) in assay [3] was 55.3 µM (active); in assay [4], 0.284 µM (active).

Consider `CCCCCCCCCCCCCCCCCC[N+](C)(C)C`, for which the half-maximal activity concentration (AC50) in assay [15] is 42.5 µM (active); in [16], 45.4 µM (active); in [4], 6.46 µM (active); in assay [17] it was 37.3 µM (active); in [5], 16.2 µM (active); in assay [19], 3.31 µM (active). In addition, the AC50 is 40.9 µM (active) in assay [6]; 46.2 µM (active) in assay [8]; 73.2 µM (active) in assay [9]; 46.2 µM (active) in [10]; 72.7 µM (active) in [11]; 75 µM (active) in [12]. Also, the half-maximal activity concentration (AC50) was 62.8 µM (active) in assay [13] and 75.3 µM (active) in assay [14]. For the same compound, the outcome in assay [2], in [3] and in assay [18] was inactive.

For `CC/C=C\CC1=C(C)CCC1=O`, the compound was called inactive in [1], in assay [16], in assay [3], in assay [17], in assay [5] and in assay [19]. The compound was called inactive in [6], in assay [7], in assay [9], in assay [10], in assay [11] and in [12]. The compound was called inactive in assay [13] and in assay [14].

In the case of `Oc1ccc(Oc2ccccc2)cc1`, the call in assay [15], in assay [1], in [20], in assay [16], in assay [3] and in [4] was inactive. The result in [18], in assay [19], in assay [6], in [8], in [10] and in assay [11] was inactive. For the same compound, the result in assay [12] and in [14] was inactive. Further, the figures for the concentration at half-maximal activity (AC50) in [7] and in [9] were 59.2 µM (active) and 45 µM (active), respectively.

Consider `OCCc1ccccn1`, for which the compound was called inactive in assay [20], in assay [2], in [16], in assay [4], in assay [17] and in [18]. In addition, the compound was classed as inactive in assay [8], in assay [9], in [11], in [13] and in assay [14].

On to `Nc1ccc(S(=O)(=O)Nc2cnc3ccccc3n2)cc1`, for which the call in [1], in [20], in assay [2], in [16], in [3] and in assay [17] was inactive. The compound was classed as inactive in assay [5], in assay [18], in assay [19], in assay [8], in assay [9] and in assay [10]. Also, the result in [11], in assay [12], in assay [13] and in [14] was inactive. The half-maximal activity concentration (AC50) in assay [7] is 31.5 µM (active).

Consider `CCCN[C@H]1CCc2nc(N)sc2C1`, for which the compound was called inactive in assay [1], in [16], in [3], in [4], in assay [18] and in assay [19]. Moreover, the compound was called inactive in assay [7], in assay [8], in assay [9], in assay [10], in assay [11] and in assay [12]. The compound was called inactive in assay [13] and in [14].

Turning to `O=C(C(=O)c1ccccc1)c1ccccc1`, the outcome in assay [1], in assay [20], in assay [2], in assay [16], in assay [4] and in assay [17] was inactive. The compound was classed as inactive in assay [5], in assay [18], in assay [19], in assay [9], in assay [11] and in assay [14].

Broadly, the AC50 is the midpoint of the concentration-response curve, whichever way the signal moves.
